Test [1] concerns the target DDX1 (UniProt Q92499). Put plainly: cross-linking mass spectrometry. The conditions noted are these: DSS, purified complex.
In test [2] the target is RTCB (UniProt Q9Y3I0). In words: cross-linking mass spectrometry. The conditions noted are these: DSS, purified complex.
Chain of RTCB (Q9Y3I0 whole entry): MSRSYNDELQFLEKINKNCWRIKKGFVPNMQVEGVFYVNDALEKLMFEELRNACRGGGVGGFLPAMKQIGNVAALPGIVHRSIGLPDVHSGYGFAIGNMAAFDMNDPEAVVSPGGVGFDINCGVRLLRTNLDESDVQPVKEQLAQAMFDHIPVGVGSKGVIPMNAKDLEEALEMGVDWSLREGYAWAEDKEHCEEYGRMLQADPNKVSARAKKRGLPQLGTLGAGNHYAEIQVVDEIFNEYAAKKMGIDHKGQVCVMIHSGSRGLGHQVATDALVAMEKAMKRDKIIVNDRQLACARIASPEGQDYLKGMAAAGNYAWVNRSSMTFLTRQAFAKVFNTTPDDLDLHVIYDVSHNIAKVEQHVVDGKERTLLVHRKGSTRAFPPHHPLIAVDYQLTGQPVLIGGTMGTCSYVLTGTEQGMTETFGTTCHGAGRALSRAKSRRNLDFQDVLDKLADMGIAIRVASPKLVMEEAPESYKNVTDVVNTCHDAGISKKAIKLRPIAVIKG

Chain of FAM98B (Q52LJ0 whole entry): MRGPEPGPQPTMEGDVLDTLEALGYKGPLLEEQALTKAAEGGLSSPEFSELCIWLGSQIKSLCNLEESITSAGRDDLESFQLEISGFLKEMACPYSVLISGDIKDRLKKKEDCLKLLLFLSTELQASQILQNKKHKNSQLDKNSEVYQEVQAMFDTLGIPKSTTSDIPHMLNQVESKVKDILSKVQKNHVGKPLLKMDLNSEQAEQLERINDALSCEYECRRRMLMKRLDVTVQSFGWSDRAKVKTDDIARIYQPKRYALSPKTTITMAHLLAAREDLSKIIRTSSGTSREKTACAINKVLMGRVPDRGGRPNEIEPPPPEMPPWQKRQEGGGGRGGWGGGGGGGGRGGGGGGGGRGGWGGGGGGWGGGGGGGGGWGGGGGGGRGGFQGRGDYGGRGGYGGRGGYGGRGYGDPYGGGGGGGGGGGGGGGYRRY
Chain of DDX1 (Q92499 whole entry): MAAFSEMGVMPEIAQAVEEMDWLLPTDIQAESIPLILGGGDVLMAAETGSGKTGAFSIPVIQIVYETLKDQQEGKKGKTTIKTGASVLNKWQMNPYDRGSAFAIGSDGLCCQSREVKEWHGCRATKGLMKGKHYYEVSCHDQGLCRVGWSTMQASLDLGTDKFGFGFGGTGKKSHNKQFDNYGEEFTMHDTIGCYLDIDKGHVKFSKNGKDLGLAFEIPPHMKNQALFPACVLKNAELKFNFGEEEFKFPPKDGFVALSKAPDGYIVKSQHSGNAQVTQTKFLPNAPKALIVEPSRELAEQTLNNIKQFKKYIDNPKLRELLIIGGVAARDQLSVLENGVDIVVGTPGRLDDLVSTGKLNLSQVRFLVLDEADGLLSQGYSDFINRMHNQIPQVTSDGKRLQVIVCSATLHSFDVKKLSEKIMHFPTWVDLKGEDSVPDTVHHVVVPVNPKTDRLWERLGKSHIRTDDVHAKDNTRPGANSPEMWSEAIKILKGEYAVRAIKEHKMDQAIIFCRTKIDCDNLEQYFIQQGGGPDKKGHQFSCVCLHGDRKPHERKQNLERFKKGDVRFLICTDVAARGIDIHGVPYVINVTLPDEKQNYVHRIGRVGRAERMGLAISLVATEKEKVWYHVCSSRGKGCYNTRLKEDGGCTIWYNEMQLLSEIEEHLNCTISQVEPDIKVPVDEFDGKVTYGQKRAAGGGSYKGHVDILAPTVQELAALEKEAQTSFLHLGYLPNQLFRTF

Regarding FAM98B, Q52LJ0, the figures for the cross-linked residues entry in test [1] and in test [2] were “K245 - K693” and “K280 - K245”, respectively.

Values taken from article PMC8668186, “Molecular architecture of the human tRNA ligase complex” (eLife, 2021).
